Screening data deposited in PubChem by National Center for Advancing Translational Sciences (NCATS).
Shown are actives, neighbours in structure and some others; about 8.9% of the full set was active somewhere.
KB-3-1 tox – qHTS assay for MDR1-selective chemotherapeutics: Primary screen using the parental adenocarcinoma cell KB-3-1; KB-3-1 viability, CellTiter-Glo ATP luminescence, 72 h; Potency, µM (series often up to 46.1 µM), hits mostly cytotoxic; actives 1.4% (n = 400,000); AID 1347075, 2019; note: potency is the fitted concentration of half-maximal effect; % is set by controls: 0 for no effect and ±100 for the full control effect; nearly all actives have a fitted effect of over 60% in size
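72 h, 37 °C compound treatment of KB-3-1 parental cells; CellTiter-Glo added, 10 min, luminescence read. Data corrected against DMSO-only plates and normalized before curve fitting.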
MCF10A rereplic – A quantitative high throughput screen for small molecules that induce DNA re-replication in MCF 10a normal breast cells; Potency, µM (doses to about 46.1 µM), for the others: at the top dose activity, positive = re-replication, most hits filed as activators; MCF 10A DNA re-replication, Hoechst nuclear intensity, 48 h; actives 2.9% (n = 350,000); note: potency is the fitted concentration of half-maximal effect; % of control where 0% means no effect; nearly all actives have a fitted effect of over 50% in size
SW480 rereplic – A quantitative high throughput screen for small molecules that induce DNA re-replication in SW480 colon adenocarcinoma cells | Potency, µM (series often up to 46.1 µM), for inactives: top-dose re-replication activation, usual class: activators | SW480 DNA re-replication, Hoechst DNA content imaging, 48 h | actives 1.8% (n = 340,000) | AID 624297, 2012; note: potency is the fitted concentration of half-maximal effect; % of control where 0% means no effect; nearly all actives have a fitted effect of over 55% in size
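Hoechst fluorescence of nuclei (405 nm excitation, 500-530 nm emission) measured by plate-scanning imager after 48 hr compound exposure at 37 C; re-replication scored as increased number of nuclei with elevated intensity.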
KB-V1 MDR tox – qHTS assay for MDR1-selective chemotherapeutics: Primary screen using the drug-selected MDR subline cells KB-V1; Potency, µM (doses to about 46.1 µM), hits mostly cytotoxic; AID 1347076, 2019; actives 3.4% (n = 400,000); KB-V1 MDR cells viability, CellTiter-Glo, 72 h; note: potency is the fitted concentration of half-maximal effect; % is set by controls: 0 for no effect and ±100 for the full control effect; nearly all actives have a fitted effect of over 60% in size
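KB-V1 cells (P-gp-expressing MDR subline of KB-3-1) in phenol-red-free DMEM with 10% FBS were exposed to library compounds over a concentration series for 72 h at 37 degrees C. Viability read by CellTiter-Glo luminescence; concentration-effect curves fitted after normalization.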
D3 antag – qHTS of D3 Dopamine Receptor Antagonist: qHTS; D(3) dopamine receptor (Homo sapiens), P35462; actives 2.5% (n = 360,000); max response, negative = inhibition, %; D3R cells, DiscoveRx beta-arrestin luminescence, antagonist mode; active compounds read low; in the data active = max response below about -50%; inconclusive = no clear call, values can overlap the other calls; note: % is set by controls: 0 for no effect and ±100 for the full control effect
Target sequence (P35462 whole entry, looked up): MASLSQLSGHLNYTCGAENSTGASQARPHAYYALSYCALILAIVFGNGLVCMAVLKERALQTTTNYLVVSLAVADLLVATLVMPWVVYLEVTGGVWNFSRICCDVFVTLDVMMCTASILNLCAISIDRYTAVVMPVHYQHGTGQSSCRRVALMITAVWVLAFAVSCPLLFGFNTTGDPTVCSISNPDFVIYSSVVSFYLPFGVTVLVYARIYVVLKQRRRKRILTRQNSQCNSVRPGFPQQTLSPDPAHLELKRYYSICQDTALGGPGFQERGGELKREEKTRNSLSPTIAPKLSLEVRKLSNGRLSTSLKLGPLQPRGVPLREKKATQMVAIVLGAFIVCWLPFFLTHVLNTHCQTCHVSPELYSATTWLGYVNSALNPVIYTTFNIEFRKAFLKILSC
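Cells plated overnight at 1500 cells/well, then exposed to library compounds with dopamine controls for 90 minutes at 37 degrees C. DiscoveRx reagent added for 30–60 minutes at room temperature; luminescence read, quantitative HTS format.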
D3 ag – qHTS of D3 Dopamine Receptor Agonist: qHTS | D(3) dopamine receptor (Homo sapiens), P35462 | actives 0.58% (n = 410,000) | max activation, % | D3R DiscoveRx beta-arrestin cells, luminescence, 90 min | AID 652048, 2013; in the data active = max activation above about 30%; note: 0% is about no effect
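Agonist mode: compounds and dopamine controls were applied to plated cells for 90 min at 37 degrees C after an overnight attachment at 1500 cells/well. Luminescent read-out followed 30 - 60 minutes at room temperature with DiscoveRx detection reagent.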
Active calls of the source: *; i = inactive; ? = inconclusive; / = not tested or not shown; [ ] = dose if it differs, or a comment. Unless noted, calls come from the whole dose curve; as a rule, active = well fitted curve in the direction sought with a large enough effect; inconclusive = small, poorly fitted or top-dose-only effect, or another doubt; inactive = no such curve, though single readings can be large; an effect the other way counts as inactive or inconclusive.

SMILES | KB-3-1 tox | MCF10A rereplic | SW480 rereplic | KB-V1 MDR tox | D3 antag | D3 ag
CCc1cccc2c(=O)c(C(=O)N3CCCCCC3)c[nH]c12 | i | 0% | -13% | i | 16 | -3
Cc1ccc2c(c1)cc(CN(Cc1cccnc1)C(=O)NCc1ccccc1)c1nnnn12 | ? | 15% | 8% | 2.6µM* | 8 | 0
Cc1cc(C2=NNC(=NC3CC3)SC2)c(C)n1-c1ccccc1F | ? | 18µM* | ? | i | -4 | -2
Cc1ccc(S(=O)(=O)NCCC2=CCCCC2)cc1 | i | ? | -1% | i | -2 | -3
Cc1ccc(NC(=O)Cn2c(=O)oc3cc(S(=O)(=O)N4CCCCCC4)ccc32)cc1Cl | i | / | / | i | / | 7
CC(Oc1ccccc1F)C(=O)N1CCC(c2nc3ccccc3o2)CC1 (stereo not drawn) | / | / | / | / | / | 3
CCOC(=O)c1ccc(NC(=O)Cn2nc3c4ccccc4n(Cc4cccc(F)c4)cc-3c2=O)cc1 | i | / | / | i | / | -10
CCOc1cc(CNCCN2CCOCC2)ccc1OCc1ccccc1Cl | i | 14% | 21µM* | i | -10 | -5
Cc1ccc(C(c2nnnn2C(C)(C)C)N2CCC(C)CC2)cc1 (stereo not drawn) | i | 0% | -4% | ? | -52* | -3
CCOc1ccccc1CNC(=O)c1ccc(NC(=O)N2CCSc3ncccc32)cc1 | i | / | / | i | / | 5
CCCCC(=O)Nc1nnc(S(=O)(=O)N(C)Cc2ccccc2)s1 | / | / | / | / | / | 5
COc1ccccc1N(CC(O)COc1ccc(C)cc1)S(=O)(=O)c1ccccc1 (stereo not drawn) | i | ? | -1% | ? | 10 | 2
COC(=O)c1ccc(C2c3[nH]c4ccccc4c3C[C@H]3C(=O)N(C)CC(=O)N23)cc1 (stereo partly drawn) | i | 10% | ? | i | 9 | -9
CCOC(=O)c1c(C)oc2ncnc(N3CCN(c4cccc(Cl)c4)CC3)c12 | ? | / | / | ? | / | 2
COC(=O)Cn1nc(-c2ccc(C)c(S(=O)(=O)N(C)C)c2)c2ccccc2c1=O | i | 17% | -2% | 18µM* | 9 | 1
CCC(C(=O)NC(C)(C)C)N(C(=O)Cn1nnc(-c2ccccc2F)n1)c1cccc2c1CCCC2 (stereo not drawn) | i | 18% | -3% | 1.6µM* | -4 | -2
COc1ccc(-c2c3c(cc(C)[n+]2[O-])oc2ccc(OC)cc23)cc1 | ? | 16µM* | 15% | 10µM* | 9 | 8
O=C(CCNC(=O)c1ccccc1Cl)Nc1ccc2c(c1)OCCO2 | i | / | / | i | -23 | -2
CC(=O)Nc1ccc(Cl)c(C(N)=O)c1 | i | -8% | -7% | i | 3 | 7
C=CCNc1oc(/C=C/c2ccccc2)nc1C#N | i | 8.2µM* | 21µM* | 18µM* | -13 | 3
COc1ccc([C@@H]2CNC(=O)C2)cc1OC1CCCC1 | / | 0%[20.6 µM] | -7%[20.6 µM] | / | / | /
COc1ccccc1N1CCN(C(c2cccs2)C(C)NC(=O)c2cccs2)CC1 (stereo not drawn) | i | 2% | 1% | 4.1µM* | -17 | -3
Cc1cccn2c(=O)c3cc(C#N)c(=NC(=O)c4ccco4)n(Cc4ccco4)c3nc12 | ? | 9% | 8% | i | 5 | 1
C=CCn1c(SCC(=O)c2cccs2)nnc1-c1cccc(OC)c1 | i | 26% | -7% | i | -18 | 2
COc1ccc2nc(Nc3nc(CSc4nnnn4-c4ccccc4)cc(=O)[nH]3)nc(C)c2c1 | ? | -1% | -3% | 16µM* | -59* | 7
SMILES | KB-3-1 tox | MCF10A rereplic | SW480 rereplic | KB-V1 MDR tox | D3 antag | D3 ag
Cc1ccc(-n2cccn2)c(CN2CCCC(C(=O)c3ccc4c(c3)OCO4)C2)c1 (stereo not drawn) | ? | 19% | 18% | i | -63* | -32
O=C(/C(=C/c1ccc(Cl)cc1)c1nc2ccccc2[nH]1)c1ccccc1 | 5.2µM* | 6.5µM* | 5.2µM* | ? | -75* | -6
Cc1cc(C)n(Cc2ccc(NC(=O)c3ccc(COc4ccccc4Br)cc3)cc2)n1 | 16µM* | 51% | 19% | 2.6µM* | 1 | 7
COc1ccc(C2C(=O)N(C3CCCCCC3)CC(=O)N2Cc2ccc(C)cc2)cc1OC (stereo not drawn) | / | / | / | / | / | -2
CCC(C)NCCC(=O)Nc1ccc(Cl)c(S(=O)(=O)Nc2ccc(Cl)cc2)c1 (stereo not drawn) | i | 13µM* | 26% | i | -27 | -7
Cc1ccc(OCCCN2CCCC2)c(C)c1 | i | 4% | -5% | i | -52* | -10
Cc1nn(Cc2ccccc2)c(Cl)c1C(=O)OCc1nnc(-c2ccccc2)o1 | i | ? | -1% | 7.3µM* | 4 | 2
CCOc1ccc(C(=O)CC(C(=O)O)N2CCN(Cc3ccccc3)CC2)cc1 (stereo not drawn) | i | 16µM* | 21% | i | -23 | -10
Cc1ccc(C)c(N2C(=O)N(C)c3ccccc3S2(=O)=O)c1 | i | / | / | i | / | -10
Cc1ccc(Cn2c(C(=O)O)c(CNC3CCCCCC3)c3ccc(C)cc32)cc1 | i | / | / | i | / | 6
CCCS/C(N)=N/N=C/c1cc(C)ccc1O | i | ? | ? | ? | -22 | -10
O=C(CN1CCN(C(=O)C2CCC2)CC1)Nc1ccc(F)cc1 | i | 2% | 1% | i | -6 | -1
COc1ccc(C(CNc2ncnc3sc(C)c(C)c23)N(C)C)cc1 (stereo not drawn) | ? | ? | ? | 10µM* | -71* | -14
CC(C)NC(=O)c1ccc(CN2CCc3ccccc3C2)cc1 | i | 6% | -1% | ? | -66* | -18
COCCn1c(SCc2nc3scc(-c4ccc(Cl)cc4)c3c(=O)[nH]2)nnc1-c1cccc(C)c1 | 21µM* | ? | ? | 5.2µM* | 2 | 2
Cc1ccc(C)c(OCC(=O)N/N=C/c2c(C)nn(-c3ccccc3)c2Cl)c1C | ? | ? | ? | 8.2µM* | -9 | 6
COc1ccc(S(=O)(=O)N2CCOCC2)cc1NS(=O)(=O)c1ccc(F)c(F)c1 | i | -3% | -7% | 23µM* | 0 | -9
